Here are results for 31 compounds from PubChem BioAssay (NCATS).

Inconclusive results are not listed. Unmarked numbers belong to inactive results. The source made the active and inactive calls. Calls come from the whole dose curve; as a rule, active = well fitted inhibition curve with a large enough effect; inconclusive = small, poorly fitted or top-dose-only effect; inactive = flat fitted curve, though single readings scatter.
% is set by controls: 0 for no effect and ±100 for the full control effect; potency is the fitted concentration of half-maximal effect.

The subject of one assay is CRL-7250. In words: Cytotoxic Profiling of Annotated Libraries Using Quantitative High-Throughput Screening (AID 1296008). Note: nearly all actives have a fitted effect of over 60% in size. As to conditions: Five cell lines viability, CellTiter-Glo ATP luminescence, 48-72 h; max response: hits give low values. In a few lines:
(§1)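 Compounds were pin-transferred onto cells and incubated 48 or 72 hr at 37 degree Celsius, 95% humidity. CellTiter-Glo was added, plates sat 10 min at room temperature, then ATP-coupled luminescence was imaged as the viability read-out.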
With `O=C1C[C@]23C=CCN4CCC5c6cc7c(cc6N1[C@@]5(CC2)C43)OCO7` (stereo partly drawn), the max response was -12%.
As for `CCCSc1nc(N[C@@H]2C[C@H]2c2ccc(F)c(F)c2)c2nnn([C@@H]3C[C@H](OCCO)[C@@H](O)[C@H]3O)c2n1`, the compound was called inactive.
Turning to `CCN(c1cc(-c2ccc(CN3CCOCC3)cc2)cc(C(=O)NCc2c(C)cc(C)[nH]c2=O)c1C)C1CCOCC1`, the max response was -21.9%.
Same read-out and setting: then `C=C(C(=O)OC[C@H]1O[C@@H](OC(=O)/C=C/c2ccccc2)[C@H](O)[C@@H](O)[C@@H]1O)C(O)CO` (stereo partly drawn), with -9.26%.
The same measure, in the same setting: with `COc1ccc(S(=O)(=O)N2CCC[C@H]2C(=O)Nc2cc(C)cc(C)c2)cc1` the figure was 2.15%; with `CC1(C)SCCN(S(=O)(=O)c2ccc(Oc3ccncc3)cc2)[C@H]1C(=O)NO`, -1.93%; with `CS(=O)(=O)Nc1ccc2oc3c(OC(F)F)ccc(C(=O)Nc4c(Cl)cncc4Cl)c3c2c1`, -13.5%.
Consider `Nc1nccc(-c2c(-c3ccc(F)cc3)ncn2C2CCCCC2)n1`, for which the max response was -18.7%.
In the case of `Cn1cc(-c2ccc3c(c2)CCN3C(=O)Cc2cccc(C(F)(F)F)c2)c2c(N)ncnc21`, the Potency was 16.4 µM (active).
Take `Clc1cccc(COc2cncc(N3CCNCC3)n2)c1`: the result was inactive.

In the next assay the test system is HEK293. The assay is described as above. As to conditions: Five cell lines viability, CellTiter-Glo ATP luminescence, 48-72 h; max response: hits give low values. In a few lines:
as §1
Background: Cellular ATP, detected with luciferase, serves as a proxy for viable cell number.
With `CCC(CC)C(c1ccc(Nc2nc3ccccc3s2)cc1)n1cncn1` (stereo not drawn), the Potency is 10.3 µM (active).
Same read-out and setting: with `CC(C)CC(=O)c1c(O)cc2c(c1O)C(CC(C)C)C1=C(O2)C(C)(C)C(=O)C(C)(C)C1=O` (stereo not drawn) the figure was 5.63 µM (active); with `CNc1ccc([N+](=O)[O-])c(Nc2ccc3[nH]ncc3c2)n1`, 18.4 µM (active).
`C/C1=C\CCC2=CC(OC2=O)C(C)(C)/C=C/C1=O` (stereo not drawn): the Potency is 6.51 µM (active).
Same read-out and setting: then `CCN1CCN(Cc2ccc(C(=O)Nc3ccc(C)c(Oc4ccc5c(c4)CC(=O)N5)c3)cc2C(F)(F)F)CC1`, with 13 µM (active).
The same measure, in the same setting: then `Cc1cc2occ(CN(C)CCN(C)Cc3cn(-c4cccc(C(F)(F)F)c4)c4ccccc34)c(=O)c2cc1C`, with 8.2 µM (active).

The test system of the next assay is KB-3-1. Described as above. As to conditions: Five cell lines viability, CellTiter-Glo ATP luminescence, 48-72 h; max response: hits give low values. A digest of the protocol:
as §1
On to `CC(=O)O[C@H]1[C@H](O)C[C@@]2(C)C(CC[C@]3(C)C2CC=C2C4CC(C)(C)CC[C@]4(C(=O)O)CC[C@]23C)C1(C)C` (stereo partly drawn), for which the max response is -19.6%.
`CC(C)c1cc(-c2ccc(F)c3ccccc23)nc(N)n1`: the max response is -2.32%.
Regarding `O=C(Cc1c(F)cccc1F)Nc1cc(OCc2ccc(Cl)cc2)ccn1`, the outcome was inactive.
In the case of `Cc1ccnn1-c1ccc(C(=O)N2CCN(S(=O)(=O)c3ccc(Cl)c(C(F)(F)F)c3)CC2)cc1`, the max response is -18.8%.
The same measure, in the same setting: then `CC1=CC2/C=C(\C)CCC3OC(C)(C)OC3CCC(=O)C23C(=O)NC(CC(C)C)C3C1C` (stereo not drawn), with 3.72%; and `Cn1ccc(NC(=O)c2cc(Oc3ccc(C(=O)N4CCC4)c(F)c3)c3c(c2)OC(C)(C)C3)n1`, with 1.91%.
Regarding `CNc1cccc(CCOc2ccc3c(c2)CN(CC(F)(F)F)C(=O)[C@H](CC(=O)O)C3)n1`, the max response was -2.45%.
`COc1cccc(NCCC2(c3ccccc3)CC(C)(C)OC(C)(C)C2)c1`: the max response was -14.2%.
On to `CO[C@@H]1CC(OC2CCC3(C)C(CCC45CCC(C6=CC(=O)OC6)C(C)(CCC43)C5=O)C2)O[C@H](C)[C@@H]1O[C@@H]1O[C@H](CO[C@@H]2O[C@H](CO)[C@@H](O)[C@H](O)[C@H]2O)[C@@H](O)[C@H](O)[C@H]1O` (stereo partly drawn), for which the Potency is 3.48 µM (active).
Consider `O=C(CNC(=O)c1cccc(C(F)(F)F)c1)N[C@@H]1CCN(Cc2ccc(Cl)cc2)C1`, for which the max response was -17%.
Take `OC[C@H]1O[C@@H](OC/C=C/c2ccc(O)cc2)[C@H](O)[C@@H](O)[C@@H]1O`: the max response is -4.8%.
For the compound `Cc1c(C(=O)Nc2ccc(N3CCC(N4CCOCC4)CC3)c(C#N)c2)cnn1-c1ccc(Cl)cc1`, the Potency is 1.46 µM (active).
As for `Fc1ccc(N2CCCCC2)c(NC(=S)c2ccncc2)c1`, the max response is -9.62%.
Still for that read-out and setting: then `COc1ccccc1C(=O)Nc1cc2c(cc1N1CCCC1)n(C)c(=O)n2C`, with -11.6%; and `C/C=C/C=C/C=C/C(=O)O[C@@H]1C=C2COC(=O)[C@]2(O)[C@@]2(C)CCCC(C)(C)[C@H]12`, with -0.753%.
Same read-out and setting: with `CCCSc1nc(N[C@@H]2C[C@H]2c2ccc(F)c(F)c2)c2nnn([C@@H]3C[C@H](OCCO)[C@@H](O)[C@H]3O)c2n1` the figure was -26.6%; with `CCN(c1cc(-c2ccc(CN3CCOCC3)cc2)cc(C(=O)NCc2c(C)cc(C)[nH]c2=O)c1C)C1CCOCC1`, -1.86%.
With `C=C(C(=O)OC[C@H]1O[C@@H](OC(=O)/C=C/c2ccccc2)[C@H](O)[C@@H](O)[C@@H]1O)C(O)CO` (stereo partly drawn), the max response is -8.71%.
With `COc1ccc(S(=O)(=O)N2CCC[C@H]2C(=O)Nc2cc(C)cc(C)c2)cc1`, the compound was called inactive.
In the case of `CC1(C)SCCN(S(=O)(=O)c2ccc(Oc3ccncc3)cc2)[C@H]1C(=O)NO`, the max response was -10.1%.
The same measure, in the same setting: then `Nc1nccc(-c2c(-c3ccc(F)cc3)ncn2C2CCCCC2)n1`, with -18.1%; and `Clc1cccc(COc2cncc(N3CCNCC3)n2)c1`, with -0.792%.
